# Most compounds without a hit are left out; they make up all but 3.3% or so of the library.
# PRMT1 inh: PRMT1 (human) inhibition, primary screen; Q99873; recombinant PRMT1, activity-based probe fluorescence polarization; inhibition, % at 2.79 µM; 1.3% of 370,000 active;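 active = inhibition above about 21% made by adding two undisclosed values, limit read from the data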
# UHRF1 MBD2 ctr: blocks human UHRF1 binding to methylated DNA; Q96T88; 0.75% of 370,000 active; inhibition, % at 4.4 µM; UHRF1 binding to methylated oligo, TR-FRET; in the data active = inhibition above about 21%;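 note: UHRF1 SRA domain binding a hemimethylated CpG hairpin DNA probe; 0% = median of test compound wells and 100% = reference inhibitor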
# PfM18AAP inh-1: PfM18AAP enzyme inhibition | recombinant PfM18AAP, H-Glu-NHMec fluorogenic cleavage | inhibition, % at 7.35 µM | 1.2% of 290,000 active;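 active = inhibition above the campaign mean inhibition over all tested compounds plus 3 SD, cut at about 28% in these data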;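 note: 0% = plate median of test compound wells and 100% = 2 mM ZnCl2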
# PfG6PD inh: PfG6PD (Plasmodium falciparum) enzyme inhibition; 0.78% of 350,000 active; inhibition, % at 20 µM; PfGluPho enzyme, NADPH resazurin-diaphorase fluorescence; AID 504690;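 active = inhibition reaching at least a set limit at 20 µM in the primary screen, cut at about 59% in these data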;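 note: 0% = DMSO wells with substrate and 100% = DMSO wells lacking glucose-6-phosphate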
# MBD2 inh: blocks human MBD2 binding to methylated DNA; TR-FRET, MBD2 binding to methylated oligonucleotide; Q9UBB5; inhibition, % at 4.4 µM; 0.31% of 370,000 active; in the data active = inhibition above about 13%
# PfM18AAP inh-2: PfM18AAP inhibition, confirmation; inhibition, % at 7.35 µM; recombinant PfM18AAP, H-Glu-NHMec fluorogenic cleavage; 28% of 2,400 active; AID 2170; shares compounds with PfM18AAP inh-1;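 active = mean inhibition over replicate wells above the hit cutoff set for the earlier primary screen, cut at about 29% in these data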;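 note: 0% = median of test compound wells and 100% = 2 mM ZnCl2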
# CTSL1 counter: counter-screen for PFM18AAP inhibitors: confirmation of human cathepsin L inhibitors. purified cathepsin L1, Z-Leu-Arg-MCA fluorescence. 2,400 tested, under 10 active. shares compounds with PfM18AAP inh-1. inhibition, % at 5.96 µM;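 active = average inhibition across replicates above the hit cutoff set in the earlier primary screen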;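 note: 0% = median of test compound wells and 100% = Z-Phe-Ala-diazomethylketone 1 µM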
# Target sequence (P07711 whole entry, looked up): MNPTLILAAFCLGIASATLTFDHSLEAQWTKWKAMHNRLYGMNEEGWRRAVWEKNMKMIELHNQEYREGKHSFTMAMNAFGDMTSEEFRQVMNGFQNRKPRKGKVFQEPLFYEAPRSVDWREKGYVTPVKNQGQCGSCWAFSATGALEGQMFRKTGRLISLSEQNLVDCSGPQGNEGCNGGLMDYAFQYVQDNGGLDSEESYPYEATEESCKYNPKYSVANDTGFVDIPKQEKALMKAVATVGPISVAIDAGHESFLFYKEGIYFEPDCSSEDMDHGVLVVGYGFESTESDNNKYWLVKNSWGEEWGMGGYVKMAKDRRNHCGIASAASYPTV
# * hit, by the source's call; . = no result given.
SMILES,PRMT1 inh,UHRF1 MBD2 ctr,PfM18AAP inh-1,PfG6PD inh,MBD2 inh,PfM18AAP inh-2,CTSL1 counter
O=C1NC(=O)C(c2ccc(Cl)cc2Cl)N1 (stereo not drawn),-6,1,.,-5,0,.,.
CC(=O)C1=C(C)NC(SCc2cccc([N+](=O)[O-])c2)=C(C#N)C1c1ccco1 (stereo not drawn),20,0,32*,7,5,-18,0
COc1cc(OC)cc(C(=O)NC2CCSC2=O)c1 (stereo not drawn),3,0,-5,-9,1,.,.
COc1ccc(-n2c(SCC(=O)NCc3ccco3)nc3sc4c(c3c2=O)CCN(C)C4)cc1,8,4,34*,22,1,-18,-4
O=C(NCCCN1CCCC1=O)c1ccccc1OCc1ccc(Cl)cc1Cl,4,2,.,6,3,.,.
CCCS(=O)(=O)N1CCC(C(=O)NCCCN(CC)c2cccc(C)c2)CC1,-1,3,40*,25,1,-15,0
COc1cccc(C2C(C#N)=C(N)N(N(C)C)C3=C2C(=O)CCC3)c1 (stereo not drawn),6,-2,8,5,-2,.,.
COc1cccc(OCC(C)CN2CCC(C(O)(c3ccccc3)c3ccccc3)CC2)c1 (stereo not drawn),2,0,.,.,-4,.,.
COc1cc([N+](=O)[O-])ccc1-c1ccc(/C=N/NC(N)=O)o1,-1,-8,44*,7,-5,-37,1
COc1ccc(C(=O)Nn2cnnc2)c(OC)c1,-1,-4,34*,-9,1,7,1
Cc1scc(C(=O)Nn2cnnc2)c1-c1ccccc1,.,.,64*,-5,.,60*,0
CCc1c(Cc2cccc(F)c2)ncn1CCc1ccccc1OC,-2,0,.,.,-3,.,.
CC(=O)O[C@@H]1CCC[C@@]2(C(=O)N(Cc3ccccc3)c3ccc(-c4c(C)noc4C)cc32)[C@H]1NC(=O)CCc1ccccc1,0,8,.,.,1,.,.
CCCCCCCCN1C(=O)[C@@H](CC(=O)NCc2ccc(OC)c(OC)c2)C[C@@]2(C(=O)OC)C1=C[C@H](C(C)(C)C)O[C@@H]2C,5,-1,.,.,-2,.,.
O=Cc1ccc(O)c(O)c1,-3,1,48*,-27,0,31*,-1
Cc1nccn1CCN(C)Cc1cn(Cc2ccccc2)nc1-c1ccc2c(c1)OCO2,0,0,0,-14,1,.,.
COc1ccc(C(=O)N2CCN=C2SC)cc1OC,1,3,-7,-19,2,.,.
CC(=O)Oc1ccc2occ(/C=N/c3cc(=O)[nH]c(=S)[nH]3)c(=O)c2c1,5,1,35*,-18,-1,11,-8
CC(=O)C1=C(C)N(Cc2ccc(Br)cc2)C(=S)NC1c1cccc(Br)c1 (stereo not drawn),0,-2,.,.,3,.,.
O=C(Nc1ccc(Cl)c(-c2nc3ccccc3[nH]2)c1)c1ccc2c(c1)OCO2,-1,2,-10,21,2,.,.
N#Cc1cccnc1N1CCN(C(=O)c2[nH]c(C(F)(F)F)nc2-c2ccccc2)CC1,-4,0,.,.,0,.,.
NS(=O)(=O)c1ccc(NC(=S)NC2CCCCCC2)cc1,24*,-2,44*,30,1,0,3
CCCc1cc(=O)[nH]c(=S)[nH]1,-1,0,44*,-4,-1,-36,-6
Cn1c(N/N=C/c2c[nH]c3ccccc23)nc2ccccc21,-1,-14,54*,28,-8,7,5
COc1cc(/C=C(\C#N)C(=O)c2c[nH]c3ccccc23)cc(OC)c1O,7,0,36*,29,3,7,2
CN(CC(=O)Nn1cnnc1)S(=O)(=O)c1cc(Cl)ccc1Cl,-1,-3,44*,-5,2,45*,3
Cc1ccccc1/C=N/N1C(=O)CSC1=S,13,-6,35*,-6,-8,-9,3
O=C(NN1C(=O)CSC1=S)C(=O)NN1C(=O)CSC1=S,17,19,41*,-46,4,52*,-2

# Bioassay records from PubChem.
